Inconclusive results are not listed. Calls of active or inactive are those of the source. The calls were made as follows: active = hit-call score of the fitted dose curve at least 0.9, where 1 is the maximum; inconclusive = response in the unintended direction; inactive = score below 0.9.
Assays:
[1] = read-out: Cytochrome P450 3A4 (Homo sapiens) (UniProt P08684); assay: CLD_CYP3A4_6hr: CellzDirect (CLD) Gene Expression Assay for xenobiotic metabolism (CYP3A4) at 6 hours (AID 2283680)
Method in brief: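 CYP3A4 mRNA induction, 6 h after dosing of cultured primary human hepatocytes from two donors, read by quantitative nuclease protection (qNPA, chemiluminescence). Vehicle 0.2% DMSO as baseline; morphology-based cytotoxicity annotated yes/no.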

[2] = read-out: Glyceraldehyde-3-phosphate dehydrogenase (Homo sapiens) (UniProt P04406); assay: CLD_GAPDH_6hr: CellzDirect (CLD) Gene Expression Assay for Baseline Control (Glyceraldehyde 3-phosphate dehydrogenase) at 6 hours (AID 2283681);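 also: active means increased signal relative to DMSO vehicle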
Method in brief: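 GAPDH baseline-control readout from qNPA (S1 nuclease digestion, probe hybridization, chemiluminescence) in lysates of cultured human hepatocytes harvested 6 h post-dosing. Chemicals tested at multiple concentrations versus 0.2% DMSO vehicle; microscopy-based cytotoxicity flagged yes/no.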

[3] = read-out: HMG-CoA synthase (HMGCS2), HMGCS2 (gene 3158); assay: CLD_HMGCS2_6hr: CellzDirect (CLD) Gene Expression Assay for HMG-CoA synthase (HMGCS2) at 6 hours (AID 2283682);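 also: actives raise HMGCS2 transcript above the 0.2% DMSO vehicle baseline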
Method in brief: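 HMGCS2 transcript induction read by quantitative nuclease protection with chemiluminescence, 6 h after dosing of primary human hepatocytes. Baseline was 0.2% DMSO vehicle; phase-contrast morphology gave a yes/no cytotoxicity annotation.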

[4] = read-out: ABC Transporter (ABCB1), ABCB1 (gene 5243); assay: CLD_ABCB1_24hr: CellzDirect (CLD) Gene Expression Assay for ABC Transporter (ABCB1) at 24 hours (AID 2283684);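 as to AC50: potency for increase in ABCB1 mRNA relative to DMSO vehicle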
Method in brief: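 ABCB1 mRNA induction versus 0.2% DMSO vehicle was read by qNPA chemiluminescence at 24 h. Cultured human hepatocytes from two donor preparations received daily fresh dosing, and phase-contrast cytotoxicity calls were annotated alongside the data.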

[5] = read-out: Cytochrome P450 2B6 (Homo sapiens) (UniProt P20813); assay: CLD_CYP2B6_24hr: CellzDirect (CLD) Gene Expression Assay for xenobiotic metabolism (CYP2B6) at 24 hours (AID 2283686)
Method in brief: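 qNPA chemiluminescent measurement of mRNA at 24 hours in human primary hepatocyte cultures from two donor preparations, with daily fresh dosing and 0.2% DMSO vehicle as baseline. Morphology-based cytotoxicity flagged yes/no.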

[6] = read-out: Cytochrome P450 2C19 (Homo sapiens) (UniProt P33261); assay: CLD_CYP2C19_24hr: CellzDirect (CLD) Gene Expression Assay for xenobiotic metabolism (CYP2C19) at 24 hours (AID 2283687);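 also: activity means mRNA induction above DMSO vehicle baseline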
Method in brief: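 CYP2C19 mRNA was quantified by qNPA chemiluminescence after 24 h of daily dosing of cultured human primary hepatocytes from two donors; vehicle was 0.2% DMSO, and increases over DMSO baseline were fitted.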

[7] = read-out: Cytochrome P450 2C9 (Homo sapiens) (UniProt P11712); assay: CLD_CYP2C9_24hr: CellzDirect (CLD) Gene Expression Assay for xenobiotic metabolism (CYP2C9) at 24 hours (AID 2283688)
Method in brief: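 Induction of CYP2C9 mRNA was quantified by quantitative nuclease protection assay (chemiluminescence), gain of signal versus 0.2% DMSO vehicle, 24 h after dosing. Human primary hepatocytes (two donors) received fresh chemical daily at multiple concentrations; morphology-based cytotoxicity flagged yes/no.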

[8] = read-out: xenobiotic metabolism (CYP1A2), CYP1A2 (gene 1544); assay: CLD_CYP1A2_24hr: CellzDirect (CLD) Gene Expression Assay for xenobiotic metabolism (CYP1A2) at 24 hours (AID 2283683)
Method in brief: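 CYP1A2 mRNA induction measured by quantitative nuclease protection (chemiluminescent) in human primary hepatocytes 24 h after multi-concentration chemical dosing with daily fresh solutions. DMSO (0.2%) baseline; positive-direction fitting; morphology-based cytotoxicity noted.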

[9] = read-out: Broad substrate specificity ATP-binding cassette transporter ABCG2 (Homo sapiens) (UniProt Q9UNQ0); assay: CLD_ABCG2_24hr: CellzDirect (CLD) Gene Expression Assay for ABC Transporter (ABCG2) at 24 hours (AID 2283685);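 as to AC50: AC50 is for induction meaning signal gain over DMSO vehicle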
Method in brief: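 ABCG2 mRNA induction, read as gain of chemiluminescent signal over 0.2% DMSO, was measured by quantitative nuclease protection at 24 h. Cultured human liver hepatocytes were given fresh dosing solutions of test chemicals at several concentrations each day.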

Chain of Cytochrome P450 2C19 (Homo sapiens) (P33261 whole entry, looked up): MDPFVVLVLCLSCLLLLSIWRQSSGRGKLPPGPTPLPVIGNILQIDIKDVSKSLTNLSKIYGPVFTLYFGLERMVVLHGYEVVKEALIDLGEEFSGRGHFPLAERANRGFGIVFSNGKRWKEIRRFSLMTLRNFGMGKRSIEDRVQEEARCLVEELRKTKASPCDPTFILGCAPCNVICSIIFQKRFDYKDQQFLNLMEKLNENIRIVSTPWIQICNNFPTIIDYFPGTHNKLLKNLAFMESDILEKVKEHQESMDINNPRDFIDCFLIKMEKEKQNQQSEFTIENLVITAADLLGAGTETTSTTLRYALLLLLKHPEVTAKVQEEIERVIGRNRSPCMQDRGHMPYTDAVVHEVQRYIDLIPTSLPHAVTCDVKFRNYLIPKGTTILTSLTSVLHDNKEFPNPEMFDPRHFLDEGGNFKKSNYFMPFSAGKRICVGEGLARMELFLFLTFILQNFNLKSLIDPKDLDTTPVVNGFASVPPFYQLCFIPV
Chain of Cytochrome P450 3A4 (Homo sapiens) (P08684 whole entry, looked up): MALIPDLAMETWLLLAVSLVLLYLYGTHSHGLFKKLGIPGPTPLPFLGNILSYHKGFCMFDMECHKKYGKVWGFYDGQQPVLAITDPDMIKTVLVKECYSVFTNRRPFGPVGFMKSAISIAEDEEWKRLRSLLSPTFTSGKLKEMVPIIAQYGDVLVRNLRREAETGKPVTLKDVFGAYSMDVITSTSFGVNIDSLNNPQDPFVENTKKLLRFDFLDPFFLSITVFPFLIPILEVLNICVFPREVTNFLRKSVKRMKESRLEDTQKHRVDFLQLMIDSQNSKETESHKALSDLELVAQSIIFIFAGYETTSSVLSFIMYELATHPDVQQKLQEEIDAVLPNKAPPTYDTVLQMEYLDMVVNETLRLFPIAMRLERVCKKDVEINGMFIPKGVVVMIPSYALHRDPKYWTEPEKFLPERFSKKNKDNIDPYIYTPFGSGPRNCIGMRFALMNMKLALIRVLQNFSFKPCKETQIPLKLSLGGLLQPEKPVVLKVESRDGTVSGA
Chain of Glyceraldehyde-3-phosphate dehydrogenase (Homo sapiens) (P04406 whole entry, looked up): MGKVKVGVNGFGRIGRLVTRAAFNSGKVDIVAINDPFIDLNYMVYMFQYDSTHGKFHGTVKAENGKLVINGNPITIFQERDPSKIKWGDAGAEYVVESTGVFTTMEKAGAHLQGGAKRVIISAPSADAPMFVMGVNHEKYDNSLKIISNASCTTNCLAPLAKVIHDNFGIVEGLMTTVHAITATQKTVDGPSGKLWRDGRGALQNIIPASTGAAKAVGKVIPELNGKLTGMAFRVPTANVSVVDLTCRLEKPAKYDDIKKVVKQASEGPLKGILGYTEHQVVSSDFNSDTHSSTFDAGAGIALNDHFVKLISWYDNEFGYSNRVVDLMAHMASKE
Chain of Broad substrate specificity ATP-binding cassette transporter ABCG2 (Homo sapiens) (Q9UNQ0 whole entry, looked up): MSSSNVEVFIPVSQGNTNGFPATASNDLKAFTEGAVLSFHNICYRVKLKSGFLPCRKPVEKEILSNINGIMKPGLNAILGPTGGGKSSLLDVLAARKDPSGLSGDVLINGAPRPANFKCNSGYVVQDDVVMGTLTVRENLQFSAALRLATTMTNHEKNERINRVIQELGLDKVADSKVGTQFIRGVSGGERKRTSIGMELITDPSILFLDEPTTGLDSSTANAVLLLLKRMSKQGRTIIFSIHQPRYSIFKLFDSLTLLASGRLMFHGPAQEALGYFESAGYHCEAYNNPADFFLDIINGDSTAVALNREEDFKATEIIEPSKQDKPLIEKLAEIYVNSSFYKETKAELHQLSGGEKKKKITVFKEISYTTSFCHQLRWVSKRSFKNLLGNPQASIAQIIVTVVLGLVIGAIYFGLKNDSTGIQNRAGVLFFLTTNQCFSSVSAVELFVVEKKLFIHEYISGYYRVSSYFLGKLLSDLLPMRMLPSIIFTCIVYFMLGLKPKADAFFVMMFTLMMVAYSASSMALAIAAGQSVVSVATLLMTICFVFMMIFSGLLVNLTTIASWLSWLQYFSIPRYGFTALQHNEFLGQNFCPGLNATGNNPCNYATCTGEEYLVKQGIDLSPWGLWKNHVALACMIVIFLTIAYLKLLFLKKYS

For CNC(=O)ON=C(SC)C(=O)N(C)C, the outcome [1] was “inactive”, the outcome [2] was “inactive” and the outcome [3] was “inactive”. The outcome [4] was “inactive”, the outcome [5] was “inactive” and the outcome [6] was “inactive”. The outcome [7] was “inactive”.
CNC(=O)Oc1cccc2c1OC(C)(C)O2 was tested, and the outcome [1] was “inactive”, the outcome [3] was “inactive” and the AC50 [8] was 20 µM (active). The outcome [4] was “inactive”, the AC50 [5] was 20 µM (active) and the outcome [6] was “inactive”. The outcome [7] was “inactive”.
In the case of CCCCN(CC)c1c([N+](=O)[O-])cc(C(F)(F)F)cc1[N+](=O)[O-], the outcome [1] is reported as “inactive”, the outcome [2] is reported as “inactive” and the AC50 [8] is reported as 7.29 µM (active). The outcome [4] was “inactive”, the AC50 [5] was 7.3 µM (active) and the outcome [7] was “inactive”.
In the case of C=C(C)[C@H]1Cc2c(ccc3c2O[C@@H]2COc4cc(OC)c(OC)cc4[C@@H]2C3=O)O1, the outcome [2] is reported as “inactive”, the outcome [3] is reported as “inactive” and the outcome [4] is reported as “inactive”. The AC50 [9] was 6.65 µM (active), the outcome [6] was “inactive” and the outcome [7] was “inactive”.
With CN(C)NC(=O)CCC(=O)O the outcome [1] was “inactive”, the outcome [2] was “inactive” and the outcome [3] was “inactive”. For the same compound, the outcome [4] was “inactive”, the outcome [9] was “inactive” and the outcome [5] was “inactive”. The outcome [6] was “inactive”.
With CCOP(=S)(Oc1cnc(C(C)(C)C)nc1)OC(C)C (configuration not stated) the AC50 [1] was 1.89 µM (active), the outcome [2] was “inactive” and the outcome [4] was “inactive”. For the same compound, the outcome [9] was “inactive”, the AC50 [5] was 2.05 µM (active) and the outcome [6] was “inactive”. The outcome [7] was “inactive”.
For CC(COc1ccc(Oc2ccccc2)cc1)Oc1ccccn1 (configuration not stated), the AC50 [1] was 20 µM (active), the outcome [3] was “inactive” and the outcome [4] was “inactive”. The outcome [9] was “inactive”, the AC50 [5] was 3.97 µM (active) and the outcome [7] was “inactive”.
For C[Si](Cn1cncn1)(c1ccc(F)cc1)c1ccc(F)cc1, the outcome [2] was “inactive”, the outcome [3] was “inactive” and the AC50 [8] was 1.89 µM (active). For the same compound, the AC50 [4] was 4.51 µM (active), the outcome [9] was “inactive” and the AC50 [5] was 0.179 µM (active).
With Cc1ccn2nc(S(=O)(=O)Nc3c(F)cccc3F)nc2n1 the outcome [1] was “inactive”, the outcome [2] was “inactive” and the outcome [4] was “inactive”. The outcome [9] was “inactive”, the outcome [5] was “inactive” and the outcome [6] was “inactive”. The outcome [7] was “inactive”.
O=[N+]([O-])c1cc(C(F)(F)F)c(Cl)c([N+](=O)[O-])c1Nc1ncc(C(F)(F)F)cc1Cl was tested, and the outcome [1] was “inactive”, the outcome [2] was “inactive” and the outcome [3] was “inactive”. For the same compound, the outcome [5] was “inactive”.
CC(C)[C@H](C(=O)O[C@H](C#N)c1cccc(Oc2ccccc2)c1)c1ccc(Cl)cc1 was tested, and the outcome [1] was “inactive”, the outcome [2] was “inactive” and the outcome [4] was “inactive”. For the same compound, the outcome [5] was “inactive” and the outcome [6] was “inactive”.
In the case of CCC(=O)Nc1ccc(Cl)c(Cl)c1, the outcome [3] is reported as “inactive” and the AC50 [5] is reported as 3.95 µM (active).
In the case of CSc1nc(NC(C)C)nc(NC(C)C)n1, the outcome [1] is reported as “inactive”, the outcome [2] is reported as “inactive” and the outcome [4] is reported as “inactive”. The AC50 [5] was 2.99 µM (active), the outcome [6] was “inactive” and the outcome [7] was “inactive”.
For CNC(=O)ON=C(C)SC, the outcome [2] was “inactive”, the outcome [3] was “inactive” and the outcome [4] was “inactive”. The outcome [9] was “inactive”, the outcome [5] was “inactive” and the outcome [6] was “inactive”.
CCCOc1nn(C(=O)NS(=O)(=O)c2ccccc2C(=O)OC)c(=O)n1C was tested, and the outcome [2] was “inactive”, the outcome [3] was “inactive” and the outcome [5] was “inactive”. For the same compound, the outcome [7] was “inactive”.
With COP(=O)(OC)OC(Br)C(Cl)(Cl)Br (configuration not stated) the outcome [2] was “inactive”, the outcome [3] was “inactive” and the outcome [8] was “inactive”. For the same compound, the outcome [4] was “inactive”, the outcome [5] was “inactive” and the outcome [6] was “inactive”.
For C[N+]1(C)CCCCC1, the outcome [1] was “inactive”, the outcome [4] was “inactive” and the outcome [9] was “inactive”. For the same compound, the outcome [7] was “inactive”.
COc1cccc(C(=O)NN(C(=O)c2cc(C)cc(C)c2)C(C)(C)C)c1C was tested, and the AC50 [1] was 0.886 µM (active), the outcome [3] was “inactive” and the outcome [4] was “inactive”. The outcome [9] was “inactive”, the AC50 [5] was 2.35 µM (active) and the outcome [6] was “inactive”.
In the case of COP(=O)(NC(C)=O)SC (configuration not stated), the outcome [1] is reported as “inactive”, the outcome [2] is reported as “inactive” and the outcome [4] is reported as “inactive”. For the same compound, the outcome [5] was “inactive”.
For COc1ccc(C(=CC(=O)N2CCOCC2)c2ccc(Cl)cc2)cc1OC, the AC50 [1] was 2.29 µM (active), the outcome [4] was “inactive” and the outcome [9] was “inactive”. For the same compound, the AC50 [5] was 3.59 µM (active), the outcome [6] was “inactive” and the outcome [7] was “inactive”.

Source: PubChem BioAssay (EPA / NIEHS)
